Data from PubChem BioAssay (NCATS).
Records with an inconclusive call do not appear. Calls of active or inactive are those of the source. The call rests on the fitted dose curve; in most records, active means well fitted inhibition curve with a large enough effect; inconclusive means small, poorly fitted or top-dose-only effect; inactive means flat fitted curve, though single readings scatter.

Tests used:
CRL-7250 [1] = experiment: Cytotoxic Profiling of Annotated Libraries Using Quantitative High-Throughput Screening (AID 1296008); conditions: Five cell lines viability, CellTiter-Glo ATP luminescence, 48-72 h; max response: stronger effect = lower value; further: potency means the concentration at half of the fitted maximal effect; on max response: on the % scale 0 is the no-effect control and ±100 the full control effect
Procedure, shortened: (§1)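 Cells exposed to compounds for 48 or 72 hr at 37 degrees Celsius. Viability read as ATP-coupled luminescence with CellTiter-Glo after 10 min at room temperature.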

HEK293 = experiment: as above; conditions: Five cell lines viability, CellTiter-Glo ATP luminescence, 48-72 h; max response: stronger effect = lower value
Procedure, shortened: as §1

HaCat [2] = experiment: as above; conditions: Five cell lines viability, CellTiter-Glo ATP luminescence, 48-72 h; max response: stronger effect = lower value
Procedure, shortened: as §1

NIH3T3 = experiment: as above; conditions: Five cell lines viability, CellTiter-Glo ATP luminescence, 48-72 h; max response: stronger effect = lower value
Procedure, shortened: as §1

HEK293T = experiment: qHTS assay to identify novel small-molecules to repurpose for Merkel cell carcinoma treatment (AID 1296009); conditions: MCC and control cell lines, CellTiter-Glo viability, 72 h; at 44.8 µM (top of the series) unless noted
Procedure, shortened: (§2)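 Dose-response viability screen; 72 hr exposure at 37 degree celsius; CellTiter-Glo added, 10 min room temperature, luminescence read; RLUs scaled between no-cell and DMSO wells.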

CRL-7250 [3] = experiment: as above; conditions: MCC and control cell lines, CellTiter-Glo viability, 72 h; at 44.8 µM (top of the series) unless noted
Procedure, shortened: as §2

HACAT [4] = experiment: as above; conditions: MCC and control cell lines, CellTiter-Glo viability, 72 h; at 44.8 µM (top of the series) unless noted
Procedure, shortened: as §2

KB-3-1 = experiment: Cytotoxic Profiling of Annotated Libraries Using Quantitative High-Throughput Screening (AID 1296008); conditions: Five cell lines viability, CellTiter-Glo ATP luminescence, 48-72 h; max response: stronger effect = lower value; further: potency means the concentration at half of the fitted maximal effect; on max response: on the % scale 0 is the no-effect control and ±100 the full control effect
Procedure, shortened: as §1
Further: nearly all actives have a fitted effect of over 60% in size.

CC(=O)OC1CC(O)C2(C)C(CC(OC(C)=O)C3(C)C2CCC2(C)C(c4ccoc4)C(=O)C4OC423)C1(C)C (stereo not given)
inactive: max response (CRL-7250 [1]) -9.87% | outcome (HEK293) | max response (HaCat [2]) -22.5% | max response (NIH3T3) -1.6% | outcome (HEK293T) inactive [at 17.4 µM]

C=C1[C@@H]2CC[C@@]3(C)[C@H](c4ccoc4)OC(=O)C[C@]13O[C@H]1CC(=O)C(C)(C)[C@H](C(OC(C)=O)C(=O)OC)[C@]12C (stereo not given in full)
inactive: outcome (CRL-7250 [1]) | max response (HEK293) -1.58% | outcome (HaCat [2]) | max response (NIH3T3) -2.92% | outcome (CRL-7250 [3]) inactive [at 17.4 µM] | outcome (HACAT [4]) inactive [at 17.4 µM]

CC1=C2C(=O)C3[C@@H](CC=C4C[C@@H](O)CC[C@@]43C)[C@@H]2CC[C@]12O[C@@H]1C[C@H](C)CN[C@H]1[C@H]2C (stereo not given in full)
inactive: outcome (CRL-7250 [1]) | max response (HEK293) -3.9% | outcome (HaCat [2]) | outcome (NIH3T3) | outcome (CRL-7250 [3]) inactive [at 17.4 µM] | outcome (HACAT [4]) inactive [at 17.4 µM]

COC(=O)C1(C)CCC(O)C2(C)c3cc(O)c(C(C)C)cc3C(O)C(OC(C)=O)C12 (stereo not given)
inactive: outcome (CRL-7250 [1]) | max response (HEK293) 3.05% | outcome (HaCat [2]) | max response (NIH3T3) 3.45% | outcome (CRL-7250 [3]) inactive [at 17.4 µM] | outcome (HACAT [4]) inactive [at 17.4 µM]

C[C@@](O)(COc1ccc(C#N)cc1)C(=O)Nc1ccc(C#N)c(C(F)(F)F)c1
inactive: max response (CRL-7250 [1]) -2.54% | outcome (HaCat [2]) | outcome (NIH3T3) | outcome (HACAT [4])
active: Potency (HEK293) 14600 nM

COC(=O)[C@@]12C(=O)C(C)C(=O)[C@]1(C)C(C)=C[C@H]1[C@]3(C=O)CC[C@H](OC(C)=O)C(C)(C)[C@H]3CC[C@@]12C (stereo not given in full)
inactive: outcome (CRL-7250 [1]) | outcome (HEK293) | outcome (HaCat [2]) | max response (NIH3T3) 3.28% | outcome (CRL-7250 [3]) inactive [at 17.4 µM] | outcome (HACAT [4]) inactive [at 17.4 µM] | outcome (HEK293T) inactive [at 17.4 µM]

C/C=C(\C)C(=O)OC1CC2C(CC=C3CC(OC4CC(OC)C(OC5CC(OC)C(OC6OC(C)C(OC7OC(CO)C(O)C(O)C7O)C(OC)C6O)C(C)O5)C(C)O4)CCC32C)C2(O)CCC(C(C)=O)C12C (stereo not given)
inactive: outcome (CRL-7250 [1]) | max response (HEK293) -9.26% | outcome (HaCat [2]) | max response (NIH3T3) -0.91% | outcome (CRL-7250 [3]) inactive [at 9.27 µM] | outcome (HACAT [4]) inactive [at 9.27 µM]

CC1=CC2/C=C(\C)CCC(O)C3OC(C)(C)OC3CC(=O)OC23C(=O)NC(CC(C)C)C3C1C (stereo not given)
inactive: max response (CRL-7250 [1]) 0.49% | max response (HEK293) 2.48% | outcome (HaCat [2]) | outcome (KB-3-1) | outcome (NIH3T3) | outcome (HACAT [4]) inactive [at 17.4 µM]

C=C(C)[C@H]1O[C@H]2CC[C@@]3(C)[C@@](O)(CC[C@H]4[C@@H]5OC(C)(C)[C@H]6C[C@@H]7C(=C)Cc8c(Cl)cc9[nH]c(c5c9c8[C@@]76O)[C@@]43C)[C@]23O[C@@H]3[C@H]1O
inactive: max response (CRL-7250 [1]) -5.7% | outcome (HEK293) | max response (HaCat [2]) 4.01% | outcome (KB-3-1) | max response (NIH3T3) -2.87% | outcome (HEK293T) inactive [at 17.4 µM]

CC1=C2C[C@H]3[C@@H](CC=C4C[C@@H](O)CC[C@@]43C)[C@@H]2CC[C@]12O[C@@H]1C[C@H](C)CN[C@H]1[C@H]2C
inactive: max response (CRL-7250 [1]) 0.632% | outcome (HEK293) | max response (HaCat [2]) 3.98% | max response (KB-3-1) 1.29% | outcome (NIH3T3) | outcome (HEK293T)

CN1C(=O)N(c2ccc(C#N)c(C(F)(F)F)c2)C(=O)[C@]1(CO)c1ccccc1
inactive: outcome (CRL-7250 [1]) | max response (HEK293) -8.53% | max response (HaCat [2]) 1.18% | outcome (NIH3T3) | outcome (CRL-7250 [3])

CCCCCCn1c(=O)c(C(=O)Nc2ccc(C(=O)OCCC)cc2)c(O)c2ccccc21
inactive: max response (CRL-7250 [1]) 0.836% | outcome (HEK293) | outcome (HaCat [2]) | outcome (KB-3-1) | max response (NIH3T3) 4.2% | outcome (HACAT [4]) inactive [at 9.27 µM] | outcome (HEK293T) inactive [at 9.27 µM]

COC1CC(O[C@H]2CC[C@@]3(C)C(=CCC4C3C(O)[C@@H](O)[C@]3(C)[C@@H](C(C)=O)CC[C@]43O)C2)OC(C)C1OC1CC(OC)C(OC2OC(C)C(O)C(O)C2O)C(C)O1 (stereo not given in full)
inactive: max response (CRL-7250 [1]) -8.18% | outcome (HEK293) | outcome (HaCat [2]) | outcome (KB-3-1) | outcome (NIH3T3) | outcome (HACAT [4]) inactive [at 9.27 µM] | outcome (HEK293T) inactive [at 9.27 µM]

C/C=C(\C)C(=O)OC1C(C)OC(OC2C(C)OC(OC3CCC4(C)C(=CCC5C4CCC4(C)C(C(C)OC6OC(COC7OC(CO)C(O)C(O)C7O)C(O)C(O)C6O)CCC54O)C3)CC2OC)C(O)C1OC (stereo not given)
inactive: max response (CRL-7250 [1]) -8.85% | max response (HEK293) -2.95% | outcome (HaCat [2]) | outcome (NIH3T3) | outcome (HACAT [4]) inactive [at 9.27 µM]

CC(N)Cc1c[nH]c2ccccc12 (stereo not given)
inactive: max response (CRL-7250 [1]) -5.98% | outcome (HEK293) | max response (HaCat [2]) -7.15% | outcome (KB-3-1) | outcome (NIH3T3) | outcome (HEK293T)

C/C=C(\C)C(=O)O[C@H]1[C@H](OC(C)=O)[C@]2(CO)[C@H](O)[C@H](O)[C@]3(C)C(=CCC4[C@@]5(C)CC[C@H](O[C@@H]6O[C@H](C(=O)O)[C@@H](O)[C@H](O[C@@H]7OC[C@H](O)[C@H](O[C@@H]8OC[C@H](O)[C@H](O)[C@H]8O)[C@H]7O)[C@H]6O[C@@H]6O[C@H](CO)[C@@H](O)[C@H](O)[C@H]6O)C(C)(C)C5CC[C@]43C)[C@@H]2CC1(C)C (stereo not given in full)
inactive: max response (CRL-7250 [1]) 4.83% | outcome (HEK293) | max response (HaCat [2]) 3.31% | outcome (KB-3-1) | outcome (NIH3T3) | outcome (HEK293T) inactive [at 9.27 µM]

C[C@]12CC[C@H]3[C@@H]([C@H](O)CC4=CC(=O)CC[C@@]43C)[C@@H]1CC[C@@H]2O
inactive: outcome (CRL-7250 [1]) | max response (HEK293) -7.8% | max response (HaCat [2]) -25.7% | outcome (NIH3T3) | outcome (CRL-7250 [3])

CO[C@H]1[C@H](O)[C@H](O[C@H]2CC[C@]3(C)C4CC[C@]5(C)[C@H](C6=CC(=O)OC6)CC[C@]5(O)C4CC[C@@H]3C2)O[C@@H](C)[C@@H]1O (stereo not given in full)
inactive: outcome (NIH3T3)
active: Potency (CRL-7250 [1]) 25.2 nM | Potency (HEK293) 22.4 nM | Potency (HaCat [2]) 2240 nM

CCN1C[C@]2(OC(=O)c3ccccc3NC(C)=O)CC[C@H](OC)[C@@]34[C@@H]2C[C@@H]([C@@H]13)[C@@]1(O)C[C@H](OC)[C@H]2C[C@@H]4[C@]1(O)[C@H]2OC
inactive: max response (CRL-7250 [1]) -8.79% | max response (HEK293) -11.1% | outcome (HaCat [2]) | max response (KB-3-1) 6.81% | outcome (NIH3T3) | outcome (HACAT [4])
